We go through 37 molecules from PubChem BioAssay (Tox21).

Results filed as inconclusive are left out. Where a call stands in place of a potency, no number is given. The source made the active and inactive calls. Unless noted, calls come from the whole dose curve; as a rule, active = well fitted curve in the direction sought with a large enough effect in the repeat runs; inconclusive = weak or mixed curves; inactive = no such curve, though single readings can be large; an effect the other way counts as inactive or inconclusive.

Chain of Androgen receptor (Homo sapiens) (P10275 whole entry, looked up): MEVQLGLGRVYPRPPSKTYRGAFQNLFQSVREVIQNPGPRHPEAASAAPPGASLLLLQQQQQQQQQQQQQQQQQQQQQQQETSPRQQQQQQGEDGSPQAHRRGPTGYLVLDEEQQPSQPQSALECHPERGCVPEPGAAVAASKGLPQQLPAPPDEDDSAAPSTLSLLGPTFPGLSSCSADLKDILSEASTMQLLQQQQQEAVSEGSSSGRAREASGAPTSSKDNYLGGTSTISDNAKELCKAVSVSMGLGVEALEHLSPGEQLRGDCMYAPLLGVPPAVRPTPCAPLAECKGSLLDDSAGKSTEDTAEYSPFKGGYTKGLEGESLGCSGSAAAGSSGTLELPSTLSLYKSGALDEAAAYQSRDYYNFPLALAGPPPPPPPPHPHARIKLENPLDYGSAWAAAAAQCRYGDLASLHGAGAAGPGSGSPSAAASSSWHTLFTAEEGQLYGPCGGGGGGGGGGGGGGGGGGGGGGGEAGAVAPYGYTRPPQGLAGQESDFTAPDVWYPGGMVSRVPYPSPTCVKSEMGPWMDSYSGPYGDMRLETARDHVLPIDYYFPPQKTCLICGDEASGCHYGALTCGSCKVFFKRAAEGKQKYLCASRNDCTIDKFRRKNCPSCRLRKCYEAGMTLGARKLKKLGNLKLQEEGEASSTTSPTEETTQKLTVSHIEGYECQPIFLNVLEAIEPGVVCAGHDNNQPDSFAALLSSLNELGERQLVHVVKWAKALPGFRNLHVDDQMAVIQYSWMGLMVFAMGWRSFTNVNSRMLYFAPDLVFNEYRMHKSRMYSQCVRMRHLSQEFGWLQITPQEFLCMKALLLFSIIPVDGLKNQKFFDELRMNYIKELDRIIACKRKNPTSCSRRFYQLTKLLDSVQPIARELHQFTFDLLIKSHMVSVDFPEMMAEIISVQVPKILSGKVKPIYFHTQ

For one test, the target named is Androgen receptor (Homo sapiens) (UniProt P10275). Kind of test: qHTS assay to identify small molecule agonists of the androgen receptor (AR) signaling pathway (AID 743036; active = well fitted activation curve with a large enough effect in the signal ratio in the repeat runs, with a control signal flat, not every such curve was filed as active; the % refers to the signal ratio). Particulars: HEK293 AR-UAS-bla GripTite, beta-lactamase FRET ratio, 16 h; series mostly up to 62.4 µM. The essentials:
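Activation was read as beta-lactamase FRET signal from LiveBLAzer B/G substrate, added for 2 h at room temperature. Before that, GeneBLAzer AR-UAS-bla GripTite (HEK293) cells had 16 h compound exposure at 37C.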
On the technique in general: Quantitative high-throughput screening tests each substance at several concentrations.
As to `FC(F)(Cl)C(F)(Cl)Cl`, the result was inactive.

Consider `O=C(Nc1ccccc1)c1cc([N+](=O)[O-])ccc1Cl`, for which the result was inactive.

As for `CCOc1ccc2c(c1)C(C)CC(C)(C)N2` (stereo unspecified), the result was inactive.

Take `CCCC1CCOC(C)S1` (stereo unspecified): the result was inactive.

Regarding `CCOc1ccc(NC(C)=O)cc1N`, the result was inactive.

As to `CCCCCCCCCCCCCCCCC(=O)O`, the outcome was inactive.

For `CCC[Si](OC)(OC)OC`, the result was inactive.

A further test has the same target. Kind of test: qHTS assay to identify small molecule agonists of the androgen receptor (AR) signaling pathway using the MDA cell line (AID 743040; note: nearly all actives have a fitted effect of over 20% in size). Particulars: MDA-kb2 AR-luc cells, MMTV luciferase, 16 h, hits give high values; series mostly up to 70.3 µM. The essentials: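 After a 5 h incubation at 37C and 0% CO2, MDA-kb2 reporter cells were dosed with compounds in DMSO and kept 16 h under the same conditions. Luciferase activity was then read as luminescence with ONE-Glo.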
`FC(F)(Cl)C(F)(Cl)Cl`: the result was inactive.

Consider `O=C(Nc1ccccc1)c1cc([N+](=O)[O-])ccc1Cl`, for which the outcome was inactive.

Turning to `CCOc1ccc2c(c1)C(C)CC(C)(C)N2` (stereo unspecified), the result was inactive.

Consider `CCCC1CCOC(C)S1` (stereo unspecified), for which the outcome was inactive.

In the case of `Cc1cc(SC2=C(O)C[C@@](CCc3ccc(N)cc3)(C(C)C)OC2=O)c(C(C)(C)C)cc1CO`, the result was inactive.

Regarding `CCOc1ccc(NC(C)=O)cc1N`, the molecule was called inactive.

With `CCCCCCCCCCCCCCCCC(=O)O`, the call was inactive.

In the case of `CCC[Si](OC)(OC)OC`, the call was inactive.

Test system in a further test: not listed separately
Description: qHTS assay to identify small molecule antagonists of the androgen receptor (AR) signaling pathway using the MDA cell line - cell viability counter screen (AID 743041; note: nearly all actives have a fitted effect of over 45% in size). The note with it: MDA-kb2 viability, CellTiter-Fluor, 16 h, cells co-treated with R1881 androgen agonist; series mostly up to 70.3 µM. An outline of the steps:
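R1881-driven MDA-kb2 AR-luc cells, 3,000/well, were dosed with library compounds for 16 h; cell health came from CellTiter-Fluor fluorescence in the reporter wells.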
With `CC(CCl)OC(C)CCl` (stereo unspecified), the Potency entry is “inactive”.

As for `CCCCCCC/C=C/C=O`, the Potency result was “inactive”.

In the case of `Oc1ccc(Oc2ccccc2)cc1`, the Potency entry was “inactive”.

`FC(F)(Cl)C(F)(Cl)Cl`: the Potency result is “inactive”.

In the case of `CCC(C)C1N=C(C)C(C)S1` (stereo unspecified), the Potency entry is “inactive”.

With `O=C(Nc1ccccc1)c1cc([N+](=O)[O-])ccc1Cl`, the Potency entry was “inactive”.

`O=C(Cl)c1ccc(F)c(Cl)c1`: the Potency result is “inactive”.

As for `CC(=O)CC/C=C(\C)CC/C=C(\C)CC/C=C(\C)CCC=C(C)C`, the Potency result is “inactive”.

Turning to `CCOc1ccc2c(c1)C(C)CC(C)(C)N2` (stereo unspecified), the Potency result is “inactive”.

For the molecule `CCCC1CCOC(C)S1` (stereo unspecified), the Potency result was “inactive”.

As for `N#Cc1ccc(CC(=O)c2cccc(C(F)(F)F)c2)cc1`, the Potency result was “inactive”.

With `O=C(OCCCCCOC(=O)c1ccccc1)c1ccccc1`, the Potency entry is “inactive”.

Take `Cc1c(Nc2ncccc2C(=O)O)cccc1C(F)(F)F`: the Potency result is “inactive”.

Turning to `O=C(O)c1ccc2c(c1)nc(C(=O)NC1CCN(C3CC3)CC1)n2Cc1cc(-c2ccc(Cl)s2)on1`, the Potency result was “inactive”.

As to `C[C@@H](O)[C@H]1C(=O)N2C(C(=O)O)=C(S[C@@H]3CN[C@H](CNS(N)(=O)=O)C3)[C@H](C)[C@H]12`, the Potency entry is “inactive”.

With `CCCCOC(=O)CC#N`, the Potency result was “inactive”.

As for `Nc1ccccc1Nc1ccccc1`, the Potency result was “inactive”.

For `Cc1cc(SC2=C(O)C[C@@](CCc3ccc(N)cc3)(C(C)C)OC2=O)c(C(C)(C)C)cc1CO`, the Potency result is “inactive”.

For `O=C(N[C@@H](Cc1ccccc1)[C@@H](O)C(=O)N1C[C@@H](O)[C@@H](O)C1)c1cc2cc(Cl)ccc2[nH]1`, the Potency result is “inactive”.

In the case of `COC=O`, the viability change, negative = cytotoxic is 12.8% [at 8.47 µM] (inactive).

Consider `CCN(CCCCOC(=O)c1ccc(OC)c(OC)c1)C(C)Cc1ccc(OC)cc1` (stereo unspecified), for which the Potency result was “inactive”.

`COc1cc(CNC(=O)CCCC/C=C/C(C)C)ccc1O`: the Potency entry was “inactive”.

As for `CC/C=C/CCO`, the Potency result is “inactive”.

`C=CC(C)(O)CC/C=C(/C)CCC=C(C)C` (stereo unspecified): the Potency result was “inactive”.

Turning to `Clc1ccccc1-c1nc(-c2ccncc2)no1`, the Potency result was “inactive”.

As to `C(/C=C/C=C/Nc1ccccc1)=Nc1ccccc1`, the Potency entry is “inactive”.

Regarding `O=C(O)c1ccccc1-n1cc(C(=O)O)c(=O)c2cc(Nc3c(F)cc(F)cc3Cl)c(Cl)cc21`, the Potency result was “inactive”.

As to `O=Cc1ccc([N+](=O)[O-])cc1`, the Potency entry is “inactive”.

Turning to `CCc1c(C)[nH]c2c1C(=O)C(CN1CCOCC1)CC2` (stereo unspecified), the Potency entry was “inactive”.

As to `CCOc1ccc(NC(C)=O)cc1N`, the Potency result is “inactive”.

Consider `COc1ccc(C(=O)c2ccc(C)cc2)c(O)c1`, for which the Potency result was “inactive”.

For `C=C(C)C(=O)OCCCCCCCCCCOC(=O)C(=C)C`, the Potency result is “inactive”.

For the molecule `CCCCCCCCCCCCCCCCC(=O)O`, the Potency result was “inactive”.

On to `CC(=O)c1cccnc1`, for which the Potency result was “inactive”.

Turning to `CCC[Si](OC)(OC)OC`, the Potency result was “inactive”.

The target of a further test is Androgen receptor (Homo sapiens) (UniProt P10275). Description: qHTS assay to identify small molecule antagonists of the androgen receptor (AR) signaling pathway using the MDA cell line (AID 743042; note: nearly all actives have a fitted effect of over 55% in size). Particulars: MDA-kb2 AR-luc, MMTV luciferase, R1881 antagonist, 16 h; series mostly up to 70.3 µM. The essentials:
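Antagonist mode: compounds plus R1881 agonist added to MDA-kb2 AR-luc cells, incubated 16 h at 37C. Luciferase reporter luminescence quantified, with multiplexed CellTiter-Fluor readout for cell viability.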
With `FC(F)(Cl)C(F)(Cl)Cl`, the Potency entry was “inactive”.

As to `O=C(Nc1ccccc1)c1cc([N+](=O)[O-])ccc1Cl`, the Potency entry is “inactive”.

With `CCOc1ccc2c(c1)C(C)CC(C)(C)N2` (stereo unspecified), the Potency result was “inactive”.

As for `CCCC1CCOC(C)S1` (stereo unspecified), the Potency result is “inactive”.

As for `Cc1cc(SC2=C(O)C[C@@](CCc3ccc(N)cc3)(C(C)C)OC2=O)c(C(C)(C)C)cc1CO`, the Potency entry was “inactive”.

As for `CCOc1ccc(NC(C)=O)cc1N`, the Potency entry was “inactive”.

As to `CCCCCCCCCCCCCCCCC(=O)O`, the Potency result was “inactive”.

With `CCC[Si](OC)(OC)OC`, the Potency entry is “inactive”.

Test system in another test: not listed separately
Kind of test: qHTS assay to identify small molecule antagonists of the thyroid receptor (TR) signaling pathway - cell viability counter screen (AID 743064). Note: nearly all actives have a fitted effect of over 50% in size. Note: potency is the fitted concentration of half-maximal effect. Particulars: GH3.TRE-Luc viability, CellTiter-Fluor, 24 h; series mostly up to 70.3 µM. An outline of the steps:
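In-well cytotoxicity read by CellTiter-Fluor (30 min, 37 C) following 23.5 h exposure of GH3 cells bearing a TRE-luciferase sensor. Compounds were added alongside 1 nM (final) T3 to drive TR transactivation.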
On to `CC(CCl)OC(C)CCl` (stereo unspecified), for which the Potency result is “inactive”.

Turning to `CCCCCCC/C=C/C=O`, the Potency entry is “inactive”.

Regarding `Oc1ccc(Oc2ccccc2)cc1`, the Potency was 41 µM (active).

As to `FC(F)(Cl)C(F)(Cl)Cl`, the Potency result was “inactive”.

Consider `CCC(C)C1N=C(C)C(C)S1` (stereo unspecified), for which the Potency entry is “inactive”.

Take `O=C(Cl)c1ccc(F)c(Cl)c1`: the Potency result was “inactive”.

As for `CC(=O)CC/C=C(\C)CC/C=C(\C)CC/C=C(\C)CCC=C(C)C`, the Potency entry was “inactive”.

For the molecule `CCOc1ccc2c(c1)C(C)CC(C)(C)N2` (stereo unspecified), the Potency result is “inactive”.

With `CCCC1CCOC(C)S1` (stereo unspecified), the Potency entry is “inactive”.

`N#Cc1ccc(CC(=O)c2cccc(C(F)(F)F)c2)cc1`: the Potency entry is “inactive”.

As to `O=C(OCCCCCOC(=O)c1ccccc1)c1ccccc1`, the Potency entry was “inactive”.

`O=C(O)c1ccc2c(c1)nc(C(=O)NC1CCN(C3CC3)CC1)n2Cc1cc(-c2ccc(Cl)s2)on1`: the Potency entry is “inactive”.

On to `C[C@@H](O)[C@H]1C(=O)N2C(C(=O)O)=C(S[C@@H]3CN[C@H](CNS(N)(=O)=O)C3)[C@H](C)[C@H]12`, for which the Potency entry was “inactive”.

For `CCCCCCOC(=O)c1ccccc1`, the Potency entry is “inactive”.

For `CCCCOC(=O)CC#N`, the Potency entry was “inactive”.

As for `Nc1ccccc1Nc1ccccc1`, the Potency was 15.4 µM (active).

In the case of `Cc1cc(SC2=C(O)C[C@@](CCc3ccc(N)cc3)(C(C)C)OC2=O)c(C(C)(C)C)cc1CO`, the Potency entry is “inactive”.

With `COC=O`, the activity change, negative = cytotoxic was 17.8% [at 8.44 µM] (inactive).

Regarding `CCN(CCCCOC(=O)c1ccc(OC)c(OC)c1)C(C)Cc1ccc(OC)cc1` (stereo unspecified), the Potency entry is “inactive”.

`COc1cc(CNC(=O)CCCC/C=C/C(C)C)ccc1O`: the Potency result is “inactive”.

In the case of `CC/C=C/CCO`, the Potency result was “inactive”.

Regarding `C=CC(C)(O)CC/C=C(/C)CCC=C(C)C` (stereo unspecified), the Potency result was “inactive”.

As to `C(/C=C/C=C/Nc1ccccc1)=Nc1ccccc1`, the Potency result was “inactive”.

As to `O=C(O)c1ccccc1-n1cc(C(=O)O)c(=O)c2cc(Nc3c(F)cc(F)cc3Cl)c(Cl)cc21`, the Potency entry was “inactive”.

On to `O=Cc1ccc([N+](=O)[O-])cc1`, for which the Potency entry is “inactive”.

With `CC(C)(Cc1c[nH]c2ccccc12)NCC(O)COc1ccccc1C#N` (stereo unspecified), the Potency was 21.1 µM (active).

On to `CCc1c(C)[nH]c2c1C(=O)C(CN1CCOCC1)CC2` (stereo unspecified), for which the Potency result is “inactive”.

Consider `CCOc1ccc(NC(C)=O)cc1N`, for which the Potency result was “inactive”.

For the molecule `COc1ccc(C(=O)c2ccc(C)cc2)c(O)c1`, the Potency result was “inactive”.

On to `C=C(C)C(=O)OCCCCCCCCCCOC(=O)C(=C)C`, for which the Potency result is “inactive”.

For the molecule `CCCCCCCCCCCCCCCCC(=O)O`, the Potency entry is “inactive”.

Take `CC(=O)c1cccnc1`: the Potency entry is “inactive”.

Regarding `CCC[Si](OC)(OC)OC`, the Potency result was “inactive”.
